The campaign covered roughly 130,000 compounds. About 2,500 (1.9%) were called active. The sample as a whole holds a higher share of actives than the screen did. Values without a mark were called inactive.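 The calls were made as follows: active = signal ratio slope over the read window, or its plate-corrected B-score, at least 3 SD from the plate mean, either direction; inactive = the rest.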
molecular target: ATP-sensitive inward rectifier potassium channel 1 (Homo sapiens) (UniProt P48048); experiment: Kir1.1 channel activity modulation, library screen – cell-based, thallium flux, MLSMR library, primary screen (AID 1918); details: Tet-inducible ROMK, thallium flux fluorescence; at 10 µM; actives lie on both sides;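 also: B-score of the F/F0 ratio slope over 7 to 12 s after thallium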
Sequence (P48048 whole entry, looked up): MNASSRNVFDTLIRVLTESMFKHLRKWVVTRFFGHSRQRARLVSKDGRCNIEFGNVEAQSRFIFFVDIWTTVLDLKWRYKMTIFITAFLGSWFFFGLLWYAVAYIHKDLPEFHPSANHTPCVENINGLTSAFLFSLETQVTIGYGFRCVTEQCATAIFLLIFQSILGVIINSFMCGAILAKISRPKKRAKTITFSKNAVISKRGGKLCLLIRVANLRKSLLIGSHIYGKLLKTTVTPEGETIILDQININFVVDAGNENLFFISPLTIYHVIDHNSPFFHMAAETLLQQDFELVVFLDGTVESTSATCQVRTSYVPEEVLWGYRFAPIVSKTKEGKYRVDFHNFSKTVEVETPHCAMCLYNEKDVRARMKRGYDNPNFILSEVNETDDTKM

| SMILES | B-score |
| --- | --- |
| Cc1nnnn1/C(=C\c1ccccc1)C(=O)OCC(=O)N1CC2(C)CC1CC(C)(C)C2 (centres undefined) | -5.08 (active) |
| Cc1ccccc1C(OCC(O)CN1CCCCC1CCO)c1ccccc1 (centres undefined) | -4.16 (active) |
| COc1cccc(-c2ccc(SCC(=O)N3CCN(c4ccccc4)CC3)nn2)c1 | 0.576 |
| COc1ccccc1CC(NC(C)=O)C(=O)NC1CCN(C(=O)Nc2ccccc2Cl)CC1 (centres undefined) | -0.0342 |
| CC(NC(=O)COC(=O)c1cc(=O)[nH]c2ccccc12)c1ccccc1 (centres undefined) | -0.0559 |
| CCOC(=O)Cc1csc(NC(=O)CSc2nc(C)cc(=O)[nH]2)n1 | -0.406 |
| CC(=O)Nc1cccc(OCC(=O)/C=C2\N(C)c3ccccc3C2(C)C)c1 | -3.01 (active) |
| O=C1CN(C(=O)COC(=O)c2cnc(Cl)c(Cl)c2)c2ccccc2N1 | -0.857 |
| COCCNC(=O)/C(C#N)=C/c1nc(N(C)C)n(-c2ccc(F)cc2)c1Cl | -0.0358 |
| CCN(CC)C(=O)CN(c1cccc(OC)c1)S(=O)(=O)c1ccc(C)cc1 | 0.523 |
| CCOC(=O)Cc1csc(NC(=O)CSc2nnc(-c3cccnc3)n2Cc2ccco2)n1 | 0.0388 |
| O=C1C2C3C=CC(C3)C2C(=O)N1c1ccc(-c2nc3ccccc3c(=O)o2)cc1 (centres undefined) | -0.106 |
| Cc1ccc(C)c(-n2cc(CN3CCN(C(=O)c4ncn[nH]4)CC3)c(-c3ccccc3)n2)c1 | -0.754 |
| CCc1cc2c(=O)c(-c3ccc(F)cc3)c(C(F)(F)F)oc2cc1OCC(=O)O | -0.413 |
| O=C(Nc1ccccc1F)c1ccccc1-c1ccc(C(F)(F)F)cc1 | 0.0696 |
| O=C(Nc1ncccn1)c1cccs1 | 0.282 |
| NS(=O)(=O)c1ccc(NC(=O)/C=C/c2ccccc2Cl)cc1 | 0.913 |
| CCOc1cc(C(=O)N2CCc3cc(OC)c(OC)cc3C2)ccc1OC(F)F | 4.09 (active) |
| CCOC(=O)Cn1c(N)c(C(=O)OC)sc1=S | -0.216 |
| NC(=O)C1CCN(C(=O)COc2cccc3cccnc23)CC1 | 0.124 |
| O=C(Nn1c(-c2ccccc2)nc2ccccc2c1=O)c1ccc([N+](=O)[O-])cc1 | 1.18 |
| O=C(NCc1ccc(Cl)cc1)NCc1ccc(Cl)cc1 | -0.951 |
| COc1ccc(-c2[nH]ncc2CN(C)Cc2cccnc2)c(F)c1 | 0.572 |
| Cc1ccc(OCC(=O)NNC(=S)NCc2ccccc2)cc1 | 0.804 |
| CC(C)C(=O)Nc1oc(-c2ccccc2)cc1C#N | -0.0567 |

| SMILES | B-score |
| --- | --- |
| Cc1ccc(C(=O)C[n+]2cc(-c3ccccc3)n3c2CCCCC3)cc1 | -3.3 (active) |
| c1ccc(C2c3[nH]c4ccccc4c3CCN2Cc2cccn2-c2cccnc2)nc1 (centres undefined) | -0.00648 |
| O=C(NC(=O)N1CCOCC1)c1ccccc1 | 0.751 |
| NS(=O)(=O)c1ccc(CCNC(=O)c2ccc([N+](=O)[O-])cc2[N+](=O)[O-])cc1 | 0.546 |
| CN(C)/C=C(/C(=O)c1ccc(Cl)c(Cl)c1)c1nnnn1-c1ccccc1 | -2.28 (active) |
| Oc1ccccc1/C=N/n1c(-c2cccs2)n[nH]c1=S | 0.503 |
| O=C(N/N=C/c1ccc(OCC2COCCO2)cc1)c1ccc(Br)cc1 (centres undefined) | 0.0877 |
| O=C(Nc1cccnc1)c1ccc(Cl)c([N+](=O)[O-])c1 | 0.478 |
| COCCN(CCOC)C(=S)Nc1ccccc1Cl | 0.00438 |
| CC(C)CN(CC(C)C)CC(O)CN(c1ccccc1)S(=O)(=O)c1ccccc1[N+](=O)[O-] (centres undefined) | -2.88 (active) |
| Cc1ccc(C2C3=C(Nc4[nH]n(-c5ccccc5)c(=O)c42)c2ccccc2C3=O)cc1 (centres undefined) | -2.43 |
| O=C(C(Cl)Cl)N1CCN(c2ccccn2)CC1 | 0.591 |
| Fc1ccccc1Cn1cnc(NC(=S)NCCc2ccccc2)n1 | 0.722 |
| CC1CCN(C(=S)c2cccc(O)c2)CC1 | 0.17 |
| O=C(O)c1ccc2c(c1)C(=O)N(c1ccc(/C=C/C(=O)c3ccccc3)cc1)C2=O | -2.93 (active) |
| O=c1c2c(nc3cc(-c4cccc(Cl)c4)[nH]n13)CCCC2 | -0.277 |
| COc1ccc(/C=N/NC(=O)C(C)N(c2ccc(OC)cc2)S(C)(=O)=O)cc1 (centres undefined) | -0.0127 |
| CC(CC(=O)Nc1ccccc1)n1ccnc1 (centres undefined) | -0.543 |
| Cc1ccc(C)c(NC(=O)CCC(=O)N/N=C2/CC(=O)CC(C)(C)C2)c1 | -0.197 |
| CN(C)CCCN(Cc1cc2cc3c(cc2[nH]c1=O)OCCO3)C(=O)NC1CCCCC1 | 0.033 |
| S=C(NCc1ccc2c(c1)OCO2)NCc1ccco1 | -0.541 |
| Cc1cccc2cc(CN(C(=O)c3cccs3)c3ccccc3)c(=O)[nH]c12 | 0.321 |
| Cc1ccc2c(c1)C(O)(CC(=O)c1cccc(-n3cccc3)c1)C(=O)N2 (centres undefined) | 0.00843 |
| CCOC(=O)C1CCN(C(=O)c2ccccc2N(C)S(=O)(=O)c2ccccc2)CC1 | 0.0133 |
| CN(C)S(=O)(=O)c1ccc(NC(=O)N2CCOCC2)cc1 | -0.469 |

| SMILES | B-score |
| --- | --- |
| CC(C)N1CCC(=NNc2ccc([N+](=O)[O-])cc2S(=O)(=O)N2CCOCC2)CC1 | -0.739 |
| CSc1cccc(NC(=S)N(Cc2ccccc2)Cc2ccccn2)c1 | -1.37 (active) |
| CN1CCN(c2ccc(S(=O)(=O)N3CCCCC3)cc2NC(=O)Cc2ccccc2F)CC1 | -4.06 (active) |
| Cc1cc(=O)[nH]c2nnnn12 | -0.253 |
| CC(=O)n1c(C=Nc2ccccc2)c(O)c2ccccc21 | -1.73 |
| O=C1c2cccc3c([N+](=O)[O-])ccc(c23)C(=O)N1CC1CCCO1 (centres undefined) | -2.58 (active) |
| C/C=C/C=C/C(=O)OCC(=O)Nc1ccc(Cl)cc1 | -0.0163 |
| O=C(NCCCN1CCOCC1)c1ccccc1NS(=O)(=O)c1ccc(F)cc1 | 0.243 |
| FC(F)(F)c1cccc(Cc2noc(CN3CCC(N4CCCCC4)CC3)n2)c1 | -0.1 |
| Cc1cc(/C=N/NC(=O)c2cccnc2)c(C)n1CC(C)C | 1.51 |
| Nc1ccccc1SC(C[N+](=O)[O-])c1ccccc1 (centres undefined) | -8.64 (active) |
| Cc1ccc(NC(=O)C(=O)NCC2CCN(C(=O)c3cccc([N+](=O)[O-])c3)CC2)cc1 | 0.475 |
| Cc1cc(/C=C2/C(=N)N3C(=NC2=O)SN=C3S(C)(=O)=O)c(C)n1-c1ccccc1 | 1.2 (active) |
| COC(=O)Cc1nc2ccccc2[nH]1 | -0.0215 |
| O=c1cc(-c2ccccc2)[nH]c2cc(F)ccc12 | 4.56 (active) |
| CS(=O)(=O)c1ccc(Cl)c(NC(=O)Nc2ccccc2)c1 | -8.31 (active) |
| CCCCc1nc(NCc2ccccc2)c(C#N)c2c1CCCC2 | 0.19 |
| O=C(NNC(=O)C1C2CCC(C2)C1C(=O)O)c1ccc(Cl)cc1 (centres undefined) | -0.0201 |
| Cc1nn(C)c(Oc2ccccc2)c1[N+](=O)[O-] | 0.573 |
| CCOC(=O)Cc1csc(SCC(=O)NC(C)C23CC4CC(CC(C4)C2)C3)n1 (centres undefined) | -3.3 (active) |
| CCn1cc(CN2CCCC(CNS(=O)(=O)Cc3ccccc3)C2)cn1 (centres undefined) | -1.12 |
| O=C1CC(=O)Nc2cc(S(=O)(=O)N3CCN(c4cccc(C(F)(F)F)c4)CC3)ccc2N1 | -0.0476 |
| Cc1cccc(C)c1OCC(O)CN1CCCCC1 (centres undefined) | 0.161 |
| Cc1ccccc1CCN(CC(=O)NC1CCCCC1)C(=O)c1csnn1 | -3.14 (active) |
